Results on 7 sequences are retold here after the supplement of paper PMC6555819.

Assay in all cases: PBM binding z-score (relative to random genomic background probes); higher = stronger binding; sequences stand for … in GC…GCGATTGACAGCGTAGAATGAAGG
The test system of assay [1] is RARb homodimer (NR concentration 270 nM). The method in brief: (§1)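 Random background probes are the reference for binding z-scores. These scores derive from regression-normalized fluorescence on custom Agilent 4×180K protein-binding microarrays incubated 1 h with ligand-free nuclear receptor dimers. Binding was detected with antibodies against each partner (one per run).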

The test system of assay [2] is RARg:RXRa (NR concentration 270 nM, RXRa partner concentration 90 nM). Put shortly:
as §1

The test system of assay [3] is RARg homodimer (NR concentration 270 nM). Put shortly: as §1
The test system of assay [4] is RXRa DBDmut IVT, anti-RXR (DBD mutation: RXRa K156A/R161A, NR concentration 90 nM). Put shortly: as §1
Assay [5] concerns RXRa homodimer (NR concentration 180 nM). Put shortly: as §1
Assay [6] deals with THRa:RXRa (NR concentration 90 nM, RXRa partner concentration 90 nM). The method in brief:
as §1

Assay [7] relates to THRa homodimer (NR concentration 90 nM). Put shortly:
as §1

Assay [8] relates to VDR homodimer (NR concentration 270 nM). The method in brief: as §1

Take ATATGTAGGTTACAGCCGGGTCATTCAGGCTATG: the PBM binding z-score in assay [1] worked out at 2.93; in assay [2], 4.28; in assay [3] it was 2.25; in assay [4], 0.721; in assay [5] it was 3.34; in assay [6] it was 3.57. For the same sequence, the PBM binding z-score in assay [7] amounted to 1.89; in assay [8] it was 2.96.
On to CAAACTAGGTCACAGAAGTCAAAGTCCGTGCGTA, for which the PBM binding z-score is 3.41 in assay [1]; 4.45 in assay [2]; 5.16 in assay [3]; 2.03 in assay [4]; 3.63 in assay [5]; 3.3 in assay [6]. The PBM binding z-score amounted to 1.26 in assay [7] and 1.16 in assay [8].
With ACTATTACTTGAGACGAGGGCAACCGATAGGTTG, the PBM binding z-score in assay [1] turned out to be 1.67; in assay [2], 0.798; in assay [3] it was 0.981; in assay [4], 1.01; in assay [5] it was 0.63; in assay [6] it was 1.15. In addition, the PBM binding z-score is 1.02 in assay [7] and 1.76 in assay [8].
Turning to TCTATTAGTTTAAGGGCAACCGACGAGTCCGTTT, the PBM binding z-score in assay [1] amounted to 2.12; in assay [2], 0.831; in assay [3], 1.17; in assay [4], 1.94; in assay [5] it was 0.958; in assay [6], 2.69. Besides, the PBM binding z-score in assay [7] came out at 2.56; in assay [8] it was 2.78.
For CGTCCAAGGTGAAAGGTCAGTGAAGAGATGACGG, the PBM binding z-score in assay [1] worked out at 4.53; in assay [2], 6.03; in assay [3], 5.76; in assay [4], 0.481; in assay [5], 7.85; in assay [6] it was 3.97. Further, the PBM binding z-score came out at 1.23 in assay [7] and 1.08 in assay [8].
As to CATACAGGGTCAACTAGGCCAGAGTAGGGACGGC, the PBM binding z-score in assay [1] worked out at 3.62; in assay [2] it was 5.7; in assay [3], 5.42; in assay [4], 2.74; in assay [5] it was 6.54; in assay [6], 3.74. Further, the figures for the PBM binding z-score in assay [7] and in assay [8] were 1.5 and 2.36, respectively.
With ATCGAAAGGTCGAAGGTAAGTATACCCACCCGAA, the PBM binding z-score in assay [1] was 2.18; in assay [2] it was 3.86; in assay [3], 3.99; in assay [4], 0.89; in assay [5], 4.24; in assay [6], 1.86. For the same sequence, the PBM binding z-score was 0.0677 in assay [7] and 0.843 in assay [8].
